{
  "source": "PubChem BioAssay (Tox21)",
  "note": "Results filed as inconclusive are left out. Values without a mark were called inactive. Calls of active or inactive are those of the source. Calls come from the whole dose curve; as a rule, active = well fitted inhibition curve with a large enough effect in the repeat runs; inconclusive = weak or mixed curves, or effect the other way; inactive = no such curve, though single readings can be large or run the other way. % is set by controls: 0 for no effect and ±100 for the full control effect; potency is the fitted concentration of half-maximal effect.",
  "data": [
    {"target": "Androgen receptor (Homo sapiens) (UniProt P10275)", "sequence (P10275 whole entry, looked up)": "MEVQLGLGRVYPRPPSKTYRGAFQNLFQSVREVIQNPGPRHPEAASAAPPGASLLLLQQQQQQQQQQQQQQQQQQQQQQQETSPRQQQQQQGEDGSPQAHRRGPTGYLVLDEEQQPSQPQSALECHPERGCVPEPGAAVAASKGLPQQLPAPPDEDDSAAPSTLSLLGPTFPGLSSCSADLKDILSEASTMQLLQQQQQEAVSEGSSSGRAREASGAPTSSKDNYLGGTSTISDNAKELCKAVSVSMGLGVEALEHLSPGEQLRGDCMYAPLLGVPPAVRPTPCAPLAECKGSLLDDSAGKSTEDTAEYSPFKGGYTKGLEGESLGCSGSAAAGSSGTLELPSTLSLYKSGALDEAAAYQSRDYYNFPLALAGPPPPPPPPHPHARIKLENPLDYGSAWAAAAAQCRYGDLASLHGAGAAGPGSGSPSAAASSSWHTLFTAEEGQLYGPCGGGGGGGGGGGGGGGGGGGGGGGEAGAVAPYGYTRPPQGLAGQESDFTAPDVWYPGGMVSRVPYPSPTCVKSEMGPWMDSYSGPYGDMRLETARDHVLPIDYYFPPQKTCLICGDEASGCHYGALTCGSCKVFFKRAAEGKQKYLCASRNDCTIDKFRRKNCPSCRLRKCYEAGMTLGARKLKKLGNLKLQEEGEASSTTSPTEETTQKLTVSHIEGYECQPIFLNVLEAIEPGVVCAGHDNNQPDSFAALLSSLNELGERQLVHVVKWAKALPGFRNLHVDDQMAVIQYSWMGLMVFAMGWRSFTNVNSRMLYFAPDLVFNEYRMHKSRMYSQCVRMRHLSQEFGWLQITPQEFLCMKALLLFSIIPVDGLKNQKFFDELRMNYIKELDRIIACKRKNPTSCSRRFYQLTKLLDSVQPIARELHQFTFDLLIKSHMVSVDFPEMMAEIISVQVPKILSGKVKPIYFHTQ", "assay": "qHTS assay to identify small molecule antagonists of the androgen receptor (AR) signaling pathway using the MDA cell line (AID 743042; note: nearly all actives have a fitted effect of over 55% in size)", "conditions": "MDA-kb2 AR-luc, MMTV luciferase, R1881 antagonist, 16 h; series mostly up to 70.3 µM; activity change, negative = inhibition: at the top concentration", "procedure,_shortened": "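MDA-kb2 cells (human breast carcinoma, stably carrying an MMTV-luciferase reporter responsive to AR and GR) were plated at 3,000 cells/well and preincubated 5 hr at 37C, then given compound plus R1881 agonist for 16 h. ONE-Glo luminescence was read.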", "units": {"activity change, negative = inhibition": "%"}, "values": [
      {"smiles": "O=P(O)(O)CP(=O)(O)O", "activity change, negative = inhibition": 10.5},
      {"smiles": "C=CCc1cc(S(=O)(=O)c2ccc(O)c(CC=C)c2)ccc1O", "Potency": "61.1 µM (active)"},
      {"smiles": "COC(=O)C[C@](O)(CCCC(C)(C)O)C(=O)O[C@@H]1C(OC)=CC23CCCN2CCc2cc4c(cc2[C@H]13)OCO4", "note": "(stereo not given in full)", "Potency": "0.0211 µM (active)"},
      {"smiles": "N[C@@H](Cc1cnc[nH]1)C(=O)O", "activity change, negative = inhibition": -0.88},
      {"smiles": "CC(C)c1ncc([N+](=O)[O-])n1C", "activity change, negative = inhibition": 12.7},
      {"smiles": "C[C@@H]1O[C@@H](OC[C@H]2O[C@@H](Oc3c(-c4ccc(OCCO)c(OCCO)c4)oc4cc(OCCO)cc(O)c4c3=O)[C@H](O)[C@@H](O)[C@@H]2O)[C@H](O)[C@H](O)[C@H]1O", "activity change, negative = inhibition": 3.1},
      {"smiles": "CCCCCCCCCCCCCCCCC(C(=O)O)C(O)(CC(=O)O)C(=O)O", "note": "(stereo not given)", "activity change, negative = inhibition": -5.45},
      {"smiles": "O=C(O)COc1ccc(C(=O)c2cccs2)c(Cl)c1Cl", "Potency": "inactive"},
      {"smiles": "CCCC(=O)c1cc(O)c(O)cc1O", "activity change, negative = inhibition": 14.9},
      {"smiles": "O=S(=O)(O)CC(S)CS", "note": "(stereo not given)", "activity change, negative = inhibition": -10.7}
    ]}
  ]
}
